Hits are enriched below; roughly 4.7% of the tested compounds scored in any of these assays.
D1 potentiator – enhances dopamine response at the human D1 receptor | P21728 | HEK293 TREx D1 cells, calcium flux, dopamine EC20 potentiation | potentiation, % at 10 µM | 360,000 tested, 0.036% active; in the data active means potentiation above about 30%; further: 0% is about no effect
D1 ag – human D1 receptor agonism; P21728; activation, % at 2 µM; 360,000 tested, 1% active; HEK293 T-REx D1 cells, calcium flux, agonist mode; further: 0% is about no effect
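Agonism was scored from calcium flux recorded over 180 s (1 read/s) after pintool compound addition, following a 10-cycle baseline. Cells were inducible force-coupled HEK293 TREx D1, plated overnight at 30 C and loaded with no-wash calcium dye.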
D1 antagonist – human D1 dopamine receptor antagonism. HEK293 TREx D1 cells, calcium flux, dopamine EC80; hits give low values. activity change, negative = inhibition, % at 10 µM. 360,000 tested, 3.2% active; in the data active means activity change below about -30%; further: on the % scale 0 is the no-effect control and ±100 the full control effect
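Calcium flux readout: force-coupled, inducible Hek293 Trex D1 line, cells induced overnight at 30 C with tetracycline, dye-loaded 30–90 min at RT. Antagonism scored against EC80 dopamine challenge given 180 s after compound.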
TRHR enhancer – allosteric enhancers of human TRH receptor; 360,000 tested, 0.66% active; TRHR cells, fluo-8 calcium fluorescence, EC20 TRH enhancement; enhancement, % at 2 µM; in the data active means enhancement above about 30%; further: 0% is about no effect
Target sequence (P34981 whole entry, looked up): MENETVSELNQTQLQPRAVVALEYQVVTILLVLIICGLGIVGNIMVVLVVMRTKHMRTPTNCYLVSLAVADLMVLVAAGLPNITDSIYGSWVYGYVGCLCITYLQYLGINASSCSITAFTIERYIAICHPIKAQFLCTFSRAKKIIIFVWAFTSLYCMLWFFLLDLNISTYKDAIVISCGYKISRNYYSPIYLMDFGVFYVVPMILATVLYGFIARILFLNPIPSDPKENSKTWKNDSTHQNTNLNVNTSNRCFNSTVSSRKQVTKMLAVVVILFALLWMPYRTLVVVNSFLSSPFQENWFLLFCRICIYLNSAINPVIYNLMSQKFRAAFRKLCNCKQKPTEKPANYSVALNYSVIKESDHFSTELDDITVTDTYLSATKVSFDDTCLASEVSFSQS
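Enhancer read-out: after compound pinning and an initial kinetic agonist-mode read, an EC20 of TRH (10 nM final) was injected and fluo-8 calcium signal (Ex 480/Em 530) followed at 1 s/cycle for 100 cycles in TRHR-expressing cells.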
TRHR ag – agonists of human TRH receptor; TRHR cells, calcium flux fluo-8, FDSS agonist mode; activation, % at 2 µM; 360,000 tested, 0.18% active; further: 0% is about no effect
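Fluo-8-loaded TRHR cells; 10 s baseline, compound added, kinetic Ca2+ fluorescence read 1/s, agonist mode.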
An asterisk follows results filed as active; nt = no result given; ! = repeats disagree. Unless noted, no stated cut-off is given here; in the data, active means activation above about 30%; inactive means the rest.

SMILES	D1 potentiator	D1 ag	D1 antagonist	TRHR enhancer	TRHR ag
Cc1ccc(C)c(N2CCN(CCCNC(=O)c3cnn(-c4ccc(F)cc4)c3C3CCN(C(=O)OC(C)(C)C)CC3)CC2)c1	-4.4	4.1	-32.1*	-6.0	-0.6
Cc1nc(-c2ccccc2)sc1CCNC(=O)C(=O)Nc1ccc2c(c1)OCCO2	0.5	6.9	-45.4*	-3.2	0.0
O=C(Nc1ccccc1C(=O)Nc1ccccn1)c1ccccc1F	-0.2	5.3	-2.3	-7.3	-0.4
O=C(Nc1ccccc1N1CCOCC1)c1ccccc1NS(=O)(=O)c1ccc(F)cc1	-7.7	2.4	-86.9*	-0.5	-0.7
c1ccc(CN(Cc2ccccc2)c2c3c(nc4ncnn24)CCC3)cc1	-0.9	3.0	-5.3	-4.0	-1.2
COc1ccc(-n2cc(C(=O)c3cc(Cl)ccc3O)cc(C#N)c2=O)cc1	-10.2	19.7	-34.6*	-3.0	4.3
COc1cc(CCC(=O)OCC(=O)Nc2ccccc2C#N)cc(OC)c1OC	0.8	10.6	5.6	33.6*	0.4
COc1cc2c(c(OC)c1OC)-c1c(cc3c(c1OC)OCO3)C[C@H](C)[C@@](C)(O)C2	-5.0	-0.2	-11.5	12.2	-0.6
CC1CCCCN1S(=O)(=O)c1ccc2c(c1)oc(=O)n2CC(=O)Nc1ccc(Cl)cc1 (stereo not given)	1.0	5.3	-20.1	-7.4	0.3
Cc1ccc(-n2nnnc2SCC(=O)NC2CC2)cc1C	3.4	2.8	25.1	-0.2	-0.1
O=C(CSc1nnc(-c2ccc(O)cc2)n1Cc1ccco1)c1ccccc1	2.6	2.4	-13.5	19.2	-0.8
O=C(NCc1ccc(F)cc1)C1CCCN(C(=O)Nc2ccccc2)C1 (stereo not given)	-0.2	1.2	9.3	-1.0	-0.3
CCN(CC)S(=O)(=O)c1ccc(NC2CCN(Cc3ccccc3)CC2)nc1	-8.8	34.3*	-37.5*	4.3	-0.2
CCOc1cc(/C=C2\CCCc3c2nc2ccccc2c3C(=O)O)ccc1OC	17.9	411.2*	-6.1	14.9	151.1*
N#Cc1ccc(OC(=O)c2cc(-c3ccc(Cl)cc3)on2)cc1	-0.3	2.7	-38.0*	-2.1	0.0
COc1cccc(C2C=C(c3ccc(Br)s3)Nc3ncnn32)c1OC (stereo not given)	-1.3	48.4*	-10.1	0.3	32.8*
CC1CCCCN1CCCNC(=O)c1cc(Sc2cccc(Cl)c2)nc2ccccc12 (stereo not given)	-1.1	19.1	-41.9*	-2.8	0.5
CSc1nncc(/C(C)=N\Nc2ccccc2)n1	-4.5	0.0	-36.7*	28.4	-1.1
COc1cc(CCC(=O)OCC(=O)Nc2ccc(F)cc2F)cc(OC)c1OC	-2.2	16.5	-48.3*	12.0	0.2
CN1CCN(S(=O)(=O)c2ccc(SCCOc3ccc(Cl)cc3)nc2)CC1	-15.0	14.3	-43.8*	16.4	1.7
Brc1ccc(OCCN2CCOCC2)cc1	-1.3	2.5	2.7	5.2	0.3
CC(=O)Nc1ccc(S(=O)(=O)N2CCN=C2SCc2ccccc2C)cc1	-11.6	17.6	-25.4	-1.6	0.5
Cc1ccc(CCNC(=O)C2CCCN(S(=O)(=O)c3ccc4c(c3)oc(=O)n4C)C2)cc1 (stereo not given)	0.8	-0.5	-6.4	-2.2	-1.1
O=C(Nc1ccccc1N1CCCC1)c1ccc(Cl)cc1Cl	-3.2	3.5	-33.4*	2.8	-1.2
CC1=C(C(=O)N2CCOCC2)C(c2ccc(Br)cc2)NC(=S)N1c1ccccc1 (stereo not given)	-4.8	1.0	-41.7*	-0.3	0.3
SMILES	D1 potentiator	D1 ag	D1 antagonist	TRHR enhancer	TRHR ag
Cc1nc([N+](=O)[O-])cn1CC(=O)Nc1ccc([N+](=O)[O-])cc1	-5.7	2.3	2.0	-4.6	0.1
CCOC(=O)C1CCN(S(=O)(=O)c2c(C)[nH]c(C)c2C(=O)N2CCCCC2)CC1	-18.9	-0.7	4.6	0.9	0.2
COC(=O)c1ccc(CNC(=O)c2ccc(OC)c(S(=O)(=O)NC3CCCC3)c2)cc1	-3.9	-0.9	6.5	-4.9	0.0
COc1ccccc1OCC(=O)N(Cc1cccs1)C1CCS(=O)(=O)C1 (stereo not given)	0.1	-0.7	-42.4*	7.5	-0.1
COC(=O)C1=C(C)N(C2CCCCC2)C(=O)/C1=C\c1cccs1	13.1	0.9	6.1	39.7*	-0.4
COCCn1c(SCc2ccccc2F)nc2c([nH]c3ccccc32)c1=O	2.2	1.6	-8.4	4.0	0.4
Cc1cc(C)n(-c2ccc(C(=O)Nc3cccnc3Cl)cc2)n1	-12.5	5.0	-41.4*	2.5	0.2
COc1ccc(-c2[nH]ncc2CN2CCCC(C(=O)c3ccc(OC)cc3OC)C2)cc1 (stereo not given)	-5.5	3.5	-30.9*	13.5	0.6
Cc1cc(C)cc(C(N)=Nc2cccc(C#N)c2)c1	-4.0	1.8	-50.2*	10.7	-1.5
CCCOc1ccc(N2C(=O)CC(NCc3ccncc3)C2=O)cc1 (stereo not given)	1.4	0.9	-58.6*	3.6	-0.2
O=C1C(=O)N(C2CCN(C(=O)c3ccccc3Cl)CC2)CCN1Cc1ccc(F)cc1	-2.8	2.5	8.2	-0.7	0.9
COC(=O)C1=C(C)N(Cc2ccccc2)C(=NCC(C)C)N[C@H]1c1cccc(F)c1	-5.3	81.5*	-40.8*	12.6	5.3
COc1cc2c(cc1OC)CN(C(=O)C1CCN(S(=O)(=O)c3ccccc3F)CC1)CC2	-7.7	0.2	-0.2	3.4	0.1
Cc1ccccc1C(=O)N1CCC(C(=O)Nc2ccccn2)CC1	-9.4	4.6	-0.6	0.8	-0.3
CCN(C(=O)Cn1c(C(=O)OC)cc2sccc21)c1cccc(C)c1	1.1	1.9	10.7	-9.3	1.3
CCOC(=O)C1CCN(C(=O)Cn2ncc3c4ccccc4n(Cc4ccccc4F)c3c2=O)CC1	5.7	-1.2	-2.4	1.7	-1.1
S=c1[nH]c(-c2ccccc2)cn1/N=C/c1ccccc1Br	-0.8	-1.5	25.5	-0.4	2.2
CCc1ccc(NC(=O)CC2C(=O)N(c3cccc(OC)c3)C(=O)N2Cc2ccco2)cc1 (stereo not given)	-1.1	-1.2	-5.6	-2.1	-0.5
CC(=O)c1c(C)[nH]c(C(=O)Nc2cccc(C#N)c2)c1C	-9.3	3.6	-9.3	1.2	0.4
COc1ccc(CNC2CCSc3ccccc32)cc1OC (stereo not given)	-3.0	2.4	-32.1*	-25.5	-0.4
O=C(N/N=C/c1ccco1)c1cc(-c2ccc(Cl)s2)[nH]n1	-1.1	28.3	-43.4*	5.5	-1.3
COc1ccc(S(=O)(=O)N(C)C2CCN(C)CC2)cc1	3.8	-1.9	9.5	0.6	0.1
Cc1ccc(CNC(=O)c2ccc(-n3c(C)cc4c3CCCC4)cc2)cc1	2.4	-0.4	4.1	30.8*	0.5
FC(F)(F)c1cccc(NC(=S)Nc2ccc(Cl)c(Cl)c2)c1	-1.6	11.1	-12.1	0.7	0.2
O=C(CN1C(=O)c2ccccc2C1=O)NC1CCCCCC1	-7.8	-2.2	-2.2	32.7*	0.4

Screening data: PubChem, National Center for Advancing Translational Sciences (NCATS)
